Bioassay records as filed in PubChem.
Anesthetic bind – binds horse apoferritin like a general anesthetic. P02791. apoferritin/1-aminoanthracene competitive binding, fluorescence. Potency, µM (highest dose often 77.5 µM), inactives show at the highest dose activity change, negative = displacement, actives largely listed as inhibitors. 350,000 compounds, 0.074% hits. AID 485281; further: on the % scale 0 is the no-effect control and ±100 the full control effect; nearly all actives have a fitted effect of over 20% in size
Target sequence (P02791 2-175 limits assumed): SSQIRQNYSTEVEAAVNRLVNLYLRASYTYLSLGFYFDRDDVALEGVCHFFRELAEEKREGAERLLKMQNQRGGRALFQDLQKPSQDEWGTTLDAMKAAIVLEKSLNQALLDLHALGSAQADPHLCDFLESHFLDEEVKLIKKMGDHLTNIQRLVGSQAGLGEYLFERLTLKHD
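Horse-spleen apoferritin (10 uM) in 50% saturated 1-aminoanthracene in PBS was incubated 10 min at room temperature with compound. Fluorescence (ex 380, em 535 nm) was normalized to free and bound 1-AMA, with concentration-response fitted by a four-parameter Hill equation.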
TGFb inhibitor – TGF-b pathway inhibition; HepG2 CAGA-GFP TGF-b/SMAD3 reporter, GFP fluorescence, 18 h; TGF-beta stimulated, 500 pg/mL final; Potency, µM (titrated, usually from 46.1 µM), for the others: at the highest dose activity, negative = inhibition, hits mostly inhibitors; 410,000 compounds, 1.2% hits; AID 588855; further: on the % scale 0 is the no-effect control and ±100 the full control effect; nearly all actives have a fitted effect of over 65% in size
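Smad-responsive CAGA-GFP expression was quantified in HEPG2 cells exposed to compounds and 500 pg/mL final TGF-beta for 18 h at 37 degrees C; unstimulated wells defined full inhibition.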
S2 tox – cell viability loss in ATXN counter-screen; S2 cells (HEK-293 line with an ATXN2-luciferase reporter) viability, CellTiter-Fluor protease fluorescence, 24 h; Potency, µM (series often up to 56.7 µM), actives largely listed as cytotoxic; 400,000 compounds, 0.49% hits; AID 651635; further: nearly all actives have a fitted effect of over 40% in size
HepG2 tox-1 – counter-screen for TGF-b inhibitors: cytotoxicity in HepG2 cells; AID 588856; 410,000 compounds, 0.76% hits; Potency, µM (highest dose often 46.1 µM), without a hit: top-dose activity change, negative = cytotoxicity, most hits filed as cytotoxic; HepG2 CAGA-GFP viability, ATP luminescence, 18 h
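HepG2 CAGA-GFP cells (1000/well, DMEM with 1% FBS) received compound, then TGF-beta at 500 pg/mL final, and were incubated 18 hours at 37 degrees C. Viability was read by CellTiter-Glo luminescence. Media-only wells were set as complete cell-killing and DMSO as no toxicity.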
ATXN2 expr inh – reduces ATXN2 reporter expression in HEK-293 cells | HEK-293 ATXN2-luciferase reporter, luminescence, 24 h | Potency, µM (doses to about 57 µM), for inactives: top-dose activity change, negative = inhibition, actives largely listed as inhibitors | 360,000 compounds, 0.72% hits; further: on the % scale 0 is the no-effect control and ±100 the full control effect; nearly all actives have a fitted effect of over 55% in size
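qHTS (up to 57 uM final) was run with 24 h compound exposure of reporter cells at 37 °C. Each well was multiplexed: SteadyGlo luminescence measured ATXN2-luciferase expression after a fluorogenic Gly-Phe-AFC viability readout (25 uM final).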
TGFb confirm – TGF-b pathway inhibition, cherry-pick retest | AID 720534 | shares compounds with TGFb inhibitor | Potency, µM (top dose mostly 46.1 µM), for inactives: at the highest dose activity, negative = inhibition, usual class: inhibitors | 1,600 compounds, 63% hits | HepG2 CAGA-GFP TGF-b reporter, GFP fluorescence, 18 h; cells stimulated with TGF-beta, 500 pg/mL; further: on the % scale 0 is the no-effect control and ±100 the full control effect; nearly all actives have a fitted effect of over 65% in size
HepG2 tox-2 – toxic to HepG2 cells in TGF-b counterscreen; shares compounds with TGFb inhibitor; HepG2 CAGA-GFP viability, ATP luminescence, 18 h; cells stimulated with TGF-beta, 500 pg/mL; Potency, µM (series often up to 46.1 µM), for inactives: at the highest dose activity, negative = cytotoxicity, most hits filed as inhibitors; 1,600 compounds, 27% hits; AID 720535; further: on the % scale 0 is the no-effect control and ±100 the full control effect; nearly all actives have a fitted effect of over 70% in size
CCL64 TGFb inh – TGF-b inhibition, CCL64 orthogonal assay. shares compounds with TGFb inhibitor. CCL64 CAGA-GFP reporter, TGF-b stimulated, GFP fluorescence, 18 h. Potency, µM (top dose mostly 46.1 µM), for inactives: at the highest dose activity, negative = inhibition, actives largely listed as inhibitors. 1,600 compounds, 41% hits. AID 720536; further: nearly all actives have a fitted effect of over 65% in size
TGFb COP inh – blocks TGF-b signaling in HepG2 COP reporter; shares compounds with TGFb inhibitor; HepG2 COP-GFP TGF-b reporter, GFP fluorescence, 18 h; cells stimulated by added recombinant TGF-beta; Potency, µM (doses to about 46.1 µM), without a hit: at the top dose activity, negative = inhibition, usual class: inhibitors; 1,600 compounds, 3% hits; AID 720537; further: nearly all actives have a fitted effect of over 70% in size
Active calls of the source: *; i = inactive; ? = inconclusive; . = no result shown. Most compounds without a hit are left out; they make up all but 2.4% or so of the library. The call rests on the fitted dose curve; in most records, active means well fitted curve in the direction sought with a large enough effect; inconclusive means small, poorly fitted or top-dose-only effect, or another doubt; inactive means no such curve, though single readings can be large; an effect the other way counts as inactive or inconclusive. Potency means the concentration at half of the fitted maximal effect.

SMILES | Anesthetic bind | TGFb inhibitor | S2 tox | HepG2 tox-1 | ATXN2 expr inh | TGFb confirm | HepG2 tox-2 | CCL64 TGFb inh | TGFb COP inh
CCCCOc1ccc(C(=O)C(CN2CCOCC2)c2ccccc2)cc1 (stereo not given) | 2% | ? | . | -105% | ? | . | . | . | .
Cc1cccc(N2CCN(C(=O)c3ccc(S(=O)(=O)N(C)c4ccccc4)cc3)CC2)c1C | . | 5.6µM* | i | -2% | -20% | 9.2µM* | -21% | ? | 20%
O=C(Nc1ccc(C(F)(F)F)cc1)N1CCN(c2ccnc3cc(Cl)ccc23)CC1 | ? | 11µM* | ? | 19% | ? | 23µM* | ? | ? | 73%
CN(C)CCCn1c(N)c(C#N)c2nc3ccccc3nc21 | 572% | 5% | . | 16% | -31% | . | . | . | .
Cc1cccc(N(C)S(=O)(=O)c2ccc(-c3cnc(C4CC4)o3)cc2)c1 | -2% | 7.9µM* | ? | -2% | . | 4.6µM* | ? | 6.5µM* | 30%
O=C(NCC(c1ccco1)N1CCCCC1)c1ccc(COc2ccc(Cl)cc2)cc1 (stereo not given) | . | 13µM* | ? | -25% | ? | 16µM* | ? | 16µM* | 73%
CCC(=O)OCCNc1cc(SCCC(=O)OC)c2nonc2c1[N+](=O)[O-] | -17% | ? | i | -75% | 8% | . | . | . | .
O=C(Nc1ccc(Br)cc1)c1cccc(S(=O)(=O)Nc2cnc3ccccc3c2)c1 | -14% | 13µM* | i | -27% | -17% | 8.2µM* | ? | 23µM* | 92%
Cc1ccc(-c2nc3cc(C)c(Br)c(C)n3c2Cc2ccccc2)cc1 | . | -1% | i | -20% | 91% | . | . | . | .
C/C(=N\NC(=O)c1cccc(S(=O)(=O)Nc2ccccc2Cl)c1)c1ccc(-n2ccnc2)cc1 | ? | -3% | i | -28% | 21% | . | . | . | .
COc1ccc(Nc2nc(-c3ccccc3)nc3ccccc23)cc1 | 34% | ? | ? | -33% | -30% | ? | -25% | ? | 5%
COc1ccc([C@H]2CC(=O)C=C(c3ccc(Oc4ccccc4)cc3)C2)cc1OC | . | 7.9µM* | i | -25% | -19% | 9.2µM* | -21% | ? | -2%
O=c1cc(NS(=O)(=O)c2ccccc2)nc(SCc2ccc(Cl)cc2)[nH]1 | ? | 4µM* | ? | -50% | 3% | ? | -24% | 18µM* | 4%
COc1ccccc1N1CCN(C(=O)c2ccc3c(Cl)c4c(nc3c2)CCCC4)CC1 | -14% | 11µM* | ? | -15% | -17% | 6.5µM* | ? | 18µM* | 39%
Cc1ccccc1N=C(NOCc1ccc(Cl)cc1Cl)c1nonc1N | -8% | 13% | ? | -1% | ? | . | . | . | .
C=CCn1c(COc2ccccc2F)nnc1SCC(=O)Nc1cc2oc3ccccc3c2cc1OC | 56% | ? | i | -9% | -15% | ? | -26% | ? | 15%
O=C1C(NS(=O)(=O)c2cccs2)=C(N2CCN(Cc3ccccc3)CC2)C(=O)c2ccccc21 | -14% | 8.9µM* | i | 10µM* | . | ? | -24% | -10% | 16%
COc1cccc(C2C3=C(N=c4s/c(=C\c5cccc(O)c5)c(=O)n42)c2ccccc2CC3)c1OC (stereo not given) | -19% | 18µM* | i | -27% | 0% | 5.8µM* | ? | 2.9µM* | 31%
Cc1ccc2c(c1)CN(CCC(=O)NCc1cc(C)n(C)n1)CC(C)O2 (stereo not given) | . | . | i | . | . | . | . | . | .
COc1ccc(CC2C(=O)NC(C)C(=O)N(C)C3Cc4ccc(cc4)Oc4cc(ccc4O)CC(C(=O)NC(C)C(=O)NC(C)C(=O)N2C)N(C)C3=O)cc1 (stereo not given) | . | -107% | 0.06µM* | 11% | 0.24µM* | 0.018µM* | 0.21µM* | 0.021µM* | -8%
COc1ccc(C(=O)/C=C2/C(=O)Nc3ccccc32)cc1OC | -11% | -2% | ? | -15% | . | . | . | . | .
COc1ccc2cc(CNCCOCCOCCNCc3ccc4cc(OC)ccc4c3)ccc2c1 | . | 3.2µM* | . | 4µM* | ? | -108% | 21µM* | 4.6µM* | ?
COc1cc(-c2c(OC)cccc2OC)cc2c1OCCN(Cc1cn[nH]c1-c1ccc(Cl)cc1)C2 | . | . | i | . | . | . | . | . | .
Cc1nn(-c2ccccc2)c(C)c1CC(=O)NCC1Cc2cc(F)cc(-c3cccnc3)c2O1 (stereo not given) | . | . | i | . | . | . | . | . | .
CC(CCC(C)[n+]1cccc(Br)c1)[n+]1cccc(Br)c1 (stereo not given) | . | -1% | . | 7% | . | . | . | . | .
Cc1ccc(S(=O)(=O)Nc2cccc(C(=O)NCC3CCCO3)c2)cc1F (stereo not given) | . | ? | i | 0% | -13% | . | . | . | .
Cc1cccc(N(C(=O)CNC(=O)c2ccco2)C(C(=O)NC2CCCCC2)c2cccnc2)c1 (stereo not given) | -4% | -30% | i | -20% | -7% | . | . | . | .
CCCCC(=O)NC(c1cccc([N+](=O)[O-])c1)c1ccc2cccnc2c1O (stereo not given) | . | ? | ? | 10% | . | 10µM* | 7.3µM* | ? | 10%
Cc1cc(NC(=O)CS(=O)(=O)c2cn(Cc3cccc(Cl)c3)c3ccccc23)no1 | . | 18µM* | ? | 4% | 0% | 12µM* | -11% | -23% | 21%
